# Source: PubChem BioAssay AID2783 (National Center for Advancing Translational Sciences (NCATS), 2010)
# Records with an inconclusive call do not appear. Activity calls are given as the source filed them. The call rests on the fitted dose curve; in most records, active means well fitted inhibition curve with a large enough effect in the polarisation, with a control signal flat (not every such curve was filed as active); inconclusive means small, poorly fitted or top-dose-only effect, or effect the other way, or a change in a side signal; inactive means no such curve, though single readings can be large or run the other way; the % refers to the polarisation.
# Molecular target: Menin (Homo sapiens) (UniProt O00255)
# Sequence (O00255 whole entry, looked up): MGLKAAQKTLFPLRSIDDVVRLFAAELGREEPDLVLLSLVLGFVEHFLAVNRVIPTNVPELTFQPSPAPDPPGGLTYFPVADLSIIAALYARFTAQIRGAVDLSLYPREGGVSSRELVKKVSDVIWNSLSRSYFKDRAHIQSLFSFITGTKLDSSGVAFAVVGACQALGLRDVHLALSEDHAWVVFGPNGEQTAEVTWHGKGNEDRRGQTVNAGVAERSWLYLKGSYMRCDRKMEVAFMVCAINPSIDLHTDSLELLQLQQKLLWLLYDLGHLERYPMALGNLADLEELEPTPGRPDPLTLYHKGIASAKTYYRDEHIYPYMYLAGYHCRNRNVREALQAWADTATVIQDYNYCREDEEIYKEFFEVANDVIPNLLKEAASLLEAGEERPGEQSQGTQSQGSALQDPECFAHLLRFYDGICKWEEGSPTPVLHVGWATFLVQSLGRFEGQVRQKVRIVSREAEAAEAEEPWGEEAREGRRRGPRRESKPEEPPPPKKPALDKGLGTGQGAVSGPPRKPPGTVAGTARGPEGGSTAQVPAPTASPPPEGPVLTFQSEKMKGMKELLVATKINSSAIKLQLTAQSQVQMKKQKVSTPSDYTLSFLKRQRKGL
# Assay: Confirmation of Inhibitors Targeting the Menin-MLL Interaction in MLL Related Leukemias: Competition With Fluorescein Labeled MLL-derived Peptide
# Settings: Fluorescence polarization, fluorescein-MLL peptide displacement from menin; series mostly up to 100 µM
# Source text: qHTS Assay for Inhibitors Targeting the Menin-MLL Interaction in MLL Related Leukemias
# NIH Chemical Genomics Center [NCGC]
# NIH Molecular Libraries Probe Centers Network [MLPCN]
# Assay Submitter (PI): Jolanta Grembecka, Tomasz Cierpicki, University of Virginia
# Translocations of the MLL (Mixed Lineage Leukemia) gene are frequently found in human leukemias affecting both children and adults. Fusion of MLL to one of more than 60 genes results in generation of oncogenic proteins upregulating Hox genes, which are vital to blood cell development. Patients harboring fusion of the MLL gene suffer from aggressive leukemias and respond poorly to available therapies. All of the oncogenic fusion proteins have a preserved N-terminal fragment of MLL that has been identified to interact with menin. It has been recently discovered that association with menin is critical to the leukemogenic activity of the MLL fusion oncoproteins. Selective targeting of the menin-MLL interaction could provide an attractive therapeutic approach to develop novel drugs for MLL-related leukemias. Small molecules blocking the menin-MLL interaction should reverse the oncogenic potential of MLL fusion proteins.
# We have developed and optimized a fluorescence polarization-based assay for the identification of Menin-MLL inhibitors. The assay was run employing two different MLL-derived peptides. The present assay uses a 12 amino acid peptide labeled with fluorescein at its N-terminus. This peptide consists of the menin high affinity binding motif from MLL and is potently bound by menin. Another peptide with a mutated sequence, labeled with Texas Red, was used in parallel as a less stringent screen for inhibitors.
# The present assay was run to confirm the activity of hits from the primary screen.
# The Menin protein, the MLL-wild type (w.t.) derived peptide (N-terminal 12 amino acids), the MLL-derived peptide labeled with Texas Red and the MLL-w.t. peptide labeled with Fluorescein were kindly supplied by laboratory of Dr. Jolanta Grembecka, University of Virginia. All protein and peptide solutions were stored in single use aliquots at -80C. The Eu3+ Cyrptate-conjugated mouse monoclonal antibody anti-6 Histidine (Eu3+-AB) and the Streptavidin-XL665 conjugate (XL665) were purchased from Cisbio International (Bedford, MA). All antibody and XL665 conjugate solution stocks were stored in single use aliquots at -20C. The Buffer components for all assays were purchased from Sigma-Aldrich (St. Louis, MO) and Invitrogen (Carlsbad, CA).
# 1. FP reaction buffer: 50 mM Tris-HCl pH 7.5, 50 mM NaCl, 1mM DTT.
# Before use, 0.05% BSA is added.
# 2. Menin protein, MLL-w.t. labeled with fluorescein, MLL-mutant peptide labeled with texas red.
# Stored in singe use aliquots at -80C.
# 3. MLL-w.t. unlabeled peptide as positive control: 10 uM final in FP buffer.
# 1. Prepare Menin at 200 nM, MLL-w.t.-fluorescein at 25 nM, and MLL-mutant-texas red at 50 nM mixture in FP buffer.
# 2. Prepare Menin at 200 nM, MLL-w.t.-fluorescein at 25 nM, MLL-mutant-texas red at 50 nM, and 10 uM MLL-w.t. unlabeled mixture in FP buffer.
# 3. Prepare MLL-w.t.-fluorescein at 25 nM and MLL-mutant-texas red at 50 nM mixture in FP buffer.
# 3. Dispense 4 ul per well of reagent in step 1 in columns 2, 4 - 48 in a black 1536 well plate, dispense 4 ul per well of reagents from steps 2 and 3 in columns 1 and 3 respectively. Incubate plate at ambient for 15 minutes.
# 4. Transfer 23 nl per well of compound to plate and incubate at ambient for 1 hr.
# 5. Read fluorescence polarization for each label using the PerkinElmer Envision.
# Envision protocol for fluorescein: FITC FP Dual Enh Mirror, Excitation filter 480, Emission filter (1) P-pol 535, Emission filter (2) S-pol 535
# Envision protocol for texas red: FP Dual Enh Mirror, Excitation filter 555, Emission filter (1) P-pol 632, Emission filter (2) S-pol 632
row,Compound,outcome
1,CC(=O)N1CCCc2cc(S(=O)(=O)N3CCCC(C(=O)N4CCN(c5ccccc5)CC4)C3)ccc21 (stereo not given),inactive
2,O=C(Nc1cccn(Cc2c(Cl)cccc2Cl)c1=O)c1c(Cl)cccc1Cl,inactive
3,O=C(CCn1nc(-c2ccccc2)ccc1=O)N1CCN(c2ccccn2)CC1,inactive
4,CC(CC(=O)Nc1nc2ccccc2[nH]1)n1ccnc1 (stereo not given),inactive
5,COc1ccc(N(C(=O)c2ccncc2)S(=O)(=O)c2ccc(Cl)cc2)cc1,inactive
6,COC(=O)Cc1c(C)nc2nc(-c3ccc(OC)cc3)[nH]n2c1=O,inactive
7,CCC(=O)NC(=S)Nc1ccc(-c2nc3ccc(C)cc3s2)cc1,inactive
8,O=C(CS)Nc1ccc2ccccc2c1,inactive
9,COc1cccc(-c2nn(-c3ccccc3)cc2/C=C\C(=O)c2cccs2)c1,inactive
10,Cc1c(CCOC(=O)CC23CC4CC(CC(C)(C4)C2)C3)sc[n+]1Cc1ccc([N+](=O)[O-])cc1,inactive
11,O=C(/C=C/c1ccccc1)c1cccs1,inactive
12,Cc1cc(C)c2c(=O)cc(C(=O)NCc3ccccc3)oc2c1,inactive
13,Cc1cccc(NC(=O)CSc2nc3ccc(NC(=O)CSc4nnnn4-c4ccccc4)cc3s2)c1C,inactive
14,CCc1ccc2c(c1)C(NC(C)=O)C(=O)N2CCN1CCOCC1 (stereo not given),inactive
15,O=C(Cn1nc(-c2ccccc2)ccc1=O)N1CCCCC1,inactive
16,O=C(Nc1nnc(SCc2ccc(F)cc2)s1)c1ccc2c(c1)C(=O)N(c1ccccc1Cl)C2=O,inactive
17,CC(c1ccccc1)c1nnc(NC(=O)Nc2ccccc2F)s1 (stereo not given),inactive
18,COc1cc(OC)c2ccc(=O)oc2c1C(CCN1CCOCC1)c1ccc(N(C)C)cc1 (stereo not given),inactive
19,Cc1cc(N2CCOCC2)nc2ccc(Cl)cc12,inactive
20,Cn1ncc2c(N3CCCCC3)nc(NCCCO)nc21,inactive

row,Compound,outcome
1,COc1ccc(-c2cc(-c3ccc(C)cc3)n[nH]2)c(O)c1,inactive
2,CCOC(=O)Cn1cnc2scc(-c3ccc(C)c(C)c3)c2c1=O,inactive
3,O=C(N/N=C/c1cn(-c2cccs2)nc1-c1ccccc1)c1ccccc1O,inactive
4,CCOC(=O)C1CCN(CC(O)COCc2ccccc2)CC1 (stereo not given),inactive
5,CCCOc1ccc(C(=O)N2CCN(Cc3ccc4c(c3)OCO4)CC2)cc1,inactive
6,CC(C)Cc1cc(C(=O)NCCCN2CCOCC2)no1,inactive
7,CCc1nnc(NC(=O)C2(C)COC(c3ccc(OC)cc3)OC2)s1 (stereo not given),inactive
8,COCCNC(=O)C(OC(=O)c1nsc(Cl)c1Cl)C(C)C (stereo not given),inactive
9,CC(=O)c1ccc2c(c1)N(CCCN1CCC(CCO)CC1)c1ccccc1S2,inactive
10,O=c1c2ccccc2nc(N/N=C/c2c(O)ccc3ccccc23)n1O,inactive
11,c1ccc2c(c1)NCC1CCCN21 (stereo not given),inactive
12,COc1ccccc1CNCC(=O)Nc1ccc(C#N)cc1,inactive
13,O=C(C1CCCN(Cc2cccc(Cl)c2)C1)N1CCCCC1 (stereo not given),inactive
14,N=c1oc2ccccc2cc1-c1nc(-c2ccc(Cl)cc2)cs1,inactive
15,CC(C)Sc1nc(N2CCOCC2)c2c3c(sc2n1)COC(C)(C)C3,inactive
16,C=CCN(CC=C)S(=O)(=O)c1ccc(NC(=S)NC(=O)/C=C/c2cccc3ccccc23)cc1,inactive
17,COC(=O)COc1ccc(C(C2C(=O)CC(C)(C)CC2=O)C2C(=O)CC(C)(C)CC2=O)cc1,inactive
18,CCCC(=O)NC(c1ccccc1Cl)c1ccc2cccnc2c1O (stereo not given),inactive
19,CC(c1ccncn1)N(C)Cc1nc(-c2ccc(C(F)(F)F)cc2)no1 (stereo not given),inactive
20,COc1ccc(NC2=C(NCCO)C(=O)c3ccccc3C2=O)cc1,inactive
